Bioassay records as filed in PubChem.
Rows were chosen to be rich in hits. Some 4.2% of all compounds tested hit in one or more screens of this group.
tim23-1 inh: tim23-1 yeast growth inhibition; inhibition, % at 20 µM; 330,000 compounds, 1.3% hits; AID 463212; S. cerevisiae tim23-1 growth, BacTiter-Glo luminescence, 24 h;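 active means growth inhibition of the mutant yeast at or above 50%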;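 further: temperature-sensitive mutant grown at 25 °C; plate controls were DMSO-treated mutant yeast for no effect and medium wells lacking yeast for full effect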
V-ATPase pHluor: yeast V-ATPase proton transport regulation by pHLuorin; AID 504577; S. cerevisiae, pHLuorin cytosolic pH fluorescence; response, % at 10 µM; 350,000 compounds, 0.37% hits; in the data active means response mostly above about 7.3%, no sharp cut-off; inactive means mostly below about 5.4%; further: actives read high
TIM10 inh: TIM10 yeast growth inhibition | S. cerevisiae TIM10 strain growth, BacTiter-Glo luminescence, 24 h | inhibition, % at 10 µM | 330,000 compounds, 1.4% hits;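 active means inhibition of 40% or more at the single tested concentration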;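 further: wild-type TIM10 isogenic control strain grown at permissive 25 °C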
NLRP3 yeast inh: blocks the NALP3 inflammasome reconstituted in yeast; Yeast reconstituted NLRP3/ASC/caspase-1, beta-gal luminescence, 24 h; AID 2825; inhibition, % at 10 µM; 330,000 compounds, 0.39% hits;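 active means inhibition of 50% or more; inactive means inhibition below 50%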;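 further: plate controls were induced DMSO wells for no effect and uninduced yeast grown without galactose for full effect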
NALP1 inh: NALP1 inhibition | S. cerevisiae NALP1/ASC/caspase-1 growth, X-gal OD620, 72 h | inhibition, % at 10 µM | 280,000 compounds, 0.61% hits | AID 2071; in the data active means inhibition mostly above about 24%, no sharp cut-off; inactive means mostly below about 32%
tim10-1 inh: inhibits growth of tim10-1 mutant yeast; S. cerevisiae tim10-1 ts strain growth, BacTiter-Glo, 24 h; inhibition, % at 20 µM; 330,000 compounds, 2.2% hits;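 active means inhibition of at least 40%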;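 further: mutant grown at 25 °C; 0% = DMSO wells with yeast and 100% = wells holding no yeast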
NALP3 confirm: NALP3 inhibition confirmation in yeast; shares compounds with NLRP3 yeast inh; yeast expressing human NALP3, luminescence; inhibition, % at 10 µM; 1,300 compounds, 81% hits; in the data active means inhibition above about 48%
Casp1 ASC ctr: caspase-1-ASC yeast counter-screen hit; shares compounds with NLRP3 yeast inh; inhibition, % at 10 µM; 1,000 compounds, 66% hits; yeast expressing Caspase-1-ASC, luminescence counter screen
NALP3 yeast rt: retest-confirmed inhibitor of NALP3 in yeast; shares compounds with NLRP3 yeast inh; yeast expressing human NALP3, luminescence read-out; inhibition, % at 10 µM; 1,000 compounds, 53% hits
* hit, by the source's call; x = no result given. Unless noted, no stated cut-off is given here; in the data, active means inhibition above about 50%; inactive means the rest.

SMILES	tim23-1 inh	V-ATPase pHluor	TIM10 inh	NLRP3 yeast inh	NALP1 inh	tim10-1 inh	NALP3 confirm	Casp1 ASC ctr	NALP3 yeast rt
O=S(=O)(c1ccc(Br)s1)N1CCN(CCc2ccccc2)CC1	32	1	17	61*	x	34	63*	34	28
O=C(NNC(=O)c1ccccc1F)c1ccc(-c2ccc(Cl)cc2)o1	12	3	1	54*	x	-7	59*	8	49
Cc1cccc(N2C(=O)CC(Sc3nc(C)cc(C)n3)C2=O)c1 (configuration not stated)	3	-3	-6	4	0	33	x	x	x
CC1=NN(C(=O)c2ccc(C)cc2)C(O)(C(F)(F)OC(F)(F)F)C1 (configuration not stated)	15	4	-7	53*	4	2	54*	48	35
O=C1c2ccsc2SCCN1Cc1ccc(Cl)cc1Cl	36	2	-14	65*	12	11	65*	77*	66*
Cc1csc2c(N3CCN(S(=O)(=O)c4ccc(Cl)cc4)CC3)ncnc12	9	-5	13	68*	24	12	55*	38	29
CSc1ccc(-c2cc(=O)c3ccccc3o2)cc1	36	0	-2	62*	35	30	63*	53*	62*
C[C@@]12CCC3[C@@](CCC4[C@@]3(C)CCC[C@@]4(C)C(=O)NCc3ccccc3)(CC1=O)C2 (some centres not stated)	25	2	-25	52*	x	-17	54*	47	45
COC(=O)c1ccc2nc(C3CCCCC3)c3c(c2c1)CCC3	13	-3	7	0	x	5	x	x	x
O=C(NCc1ccco1)c1ccccc1SCC(=O)N1CCCC1	-9	-2	-20	22	x	-19	x	x	x
Cc1cccc(C)c1N/C=C/c1onc(C)c1[N+](=O)[O-]	2	3	-8	16	27	2	x	x	x
CC(=O)Oc1c(I)cc(I)cc1C(=O)Nc1ccc(Cl)cc1	42	3	-2	60*	3	37	77*	47	58*
COc1ccc(OC)c(Nc2cc(-c3ccccc3)nc(N)n2)c1	1	x	14	50	24	1	41	49	43
Cc1sc(NC(=O)CN2C(=O)NC3(CCCC3)C2=O)nc1-c1ccc(F)cc1	-6	1	-25	4	x	-23	x	x	x
COc1ccc(CN2CCN(C(=O)c3cc(-c4cccnc4)nc4ccc(Cl)cc34)CC2)c(OC)c1OC	15	6	9	28	-23	26	x	x	x
COc1ccc(C2(C)CC(C)(C)Nc3ccccc32)cc1 (configuration not stated)	8	-2	19	55*	18	-5	51*	45	38
N=c1c(S(=O)(=O)c2ccc(Br)cc2)cc2c(=O)n3ccccc3nc2n1C1CCCCC1	17	-2	23	11	37	36	x	x	x
O=C1N2CCCc3cccc(c32)C12Nc1ccccc1S2 (configuration not stated)	x	-3	x	x	-2	x	x	x	x
Oc1ccccc1-c1cc(-c2ccccc2)no1	35	-1	-19	55*	18	-55	60*	59*	56*
CCC(C(=O)OC)n1cnc2scc(-c3ccc(C)c(C)c3)c2c1=O (configuration not stated)	41	2	22	97*	100*	25	99*	99*	98*
NC(=S)N/N=C/c1ccccc1OCc1cccc(Cl)c1	1	5	23	56*	-4	16	67*	58*	40
CCc1noc(C)c1C(=O)Nc1nc2c(C)cccc2s1	27	-1	-6	59*	x	6	74*	69*	55*
CCc1noc(C)c1C(=O)Nc1nc(-c2cccs2)cs1	26	1	-11	56*	x	-3	71*	62*	60*
c1ccc(-c2nc(Sc3ncnc4c3cnn4-c3ccccc3)n[nH]2)cc1	31	x	18	50	4	27	69*	x	x
C=CCNC(=O)/C(C#N)=C/c1ccc(C(=O)O)cc1	12	2	-2	2	6	5	x	x	x
COc1cccc(Nc2nnc(SCC3CCCCO3)s2)c1 (configuration not stated)	43	0	36	-15	-7	16	x	x	x
COc1ccc(OC)c(-c2[nH]nc3c2C(c2ccco2)C(C#N)=C(N)O3)c1 (configuration not stated)	29	1	16	-15	0	24	x	x	x
